# From PubChem BioAssay
# IL-2 act: activates IL-2 in a cell-based reporter assay. IL-2 activation reporter assay, cell-based qHTS; stimulated with anti-CD3/CD4/CD28 beads; in transgenic mouse T cells. 360,000 tested, 0.065% active. activation, % (series mostly up to about 46 µM); in the data active means activation above about 50%; inconclusive means mostly about 30% to 49%; further: 0% is about no effect
#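 Screening format: compound pinned onto unstimulated transgenic mouse T cells, 60 min incubation, then anti-CD3/anti-CD4/anti-CD28 bead stimulation for 18 hours at 37 degrees C, followed by EGFP and DsRed detection.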
# Giardia killer: Giardia lamblia killing. 340,000 tested, 0.15% active. activity change, % at 7.66 µM, hits read low. Giardia lamblia trophozoite viability; in the data active means activity change below about -80%; inconclusive means between about -30% and that limit;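 further: parasites exposed to compound for two days anaerobically before the ATP read; on the % scale 0 is the no-effect control and ±100 the full control effect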
#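 Each well holds 100 Giardia trophozoites and compound. After two days (48 hrs) at 37 deg C in anaerobic conditions, ATP is quantified by luminescence.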
# TrxR1 substrate: is turned over as a substrate by rat TrxR1; 390,000 tested, 0.01% active; AID 588456; O89049; Potency, µM (titrated, usually from 114 µM), inactives show at the top dose activity change, negative = substrate turnover; purified TrxR1 substrate turnover, NADPH consumption readout; further: potency means the concentration at half of the fitted maximal effect; on the % scale 0 is the no-effect control and ±100 the full control effect; nearly all actives have a fitted effect of over 50% in size
#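 Rat TrxR1, dispensed at 90 nM, was prereduced with 400 uM NADPH (final) for 5 min at ~22 deg C, then incubated with compound 15 min before 400 uM selenite. A first-read NADPH fluorescence drop versus no-compound background flagged substrates.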
# TrxR1 inh: rat TrxR1 inhibition | O89049 | recombinant rTrxR1, NADPH fluorescence consumption, selenite substrate | Potency, µM (highest dose often 114 µM), for the others: at the highest dose activity change, negative = inhibition, hits mostly inhibitors | 390,000 tested, 1% active; further: potency means the concentration at half of the fitted maximal effect; on the % scale 0 is the no-effect control and ±100 the full control effect; nearly all actives have a fitted effect of over 65% in size
#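 Rat TrxR1 (90 nM in the dispensed reagent) was pre-reduced with 400 uM NADPH for 5 min at room temperature, then incubated with compound for 15 min. After 400 uM selenite was added, NADPH fluorescence (Ex 340/Em 450 nm) was followed for 8 min.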
# mIDH1 inhibitor: inhibitors of human mutant IDH1 R132H; Potency, µM (series often up to 76.6 µM), without a hit: at the highest dose activity change, negative = inhibition, most hits filed as inhibitors; 390,000 tested, 0.093% active; IDH1-R132H enzyme, NADPH consumption, diaphorase/resazurin fluorescence; AID 602179; further: potency means the concentration at half of the fitted maximal effect; on the % scale 0 is the no-effect control and ±100 the full control effect; nearly all actives have a fitted effect of over 65% in size
# Target sequence (O75874 whole entry R132H, stated change not applied): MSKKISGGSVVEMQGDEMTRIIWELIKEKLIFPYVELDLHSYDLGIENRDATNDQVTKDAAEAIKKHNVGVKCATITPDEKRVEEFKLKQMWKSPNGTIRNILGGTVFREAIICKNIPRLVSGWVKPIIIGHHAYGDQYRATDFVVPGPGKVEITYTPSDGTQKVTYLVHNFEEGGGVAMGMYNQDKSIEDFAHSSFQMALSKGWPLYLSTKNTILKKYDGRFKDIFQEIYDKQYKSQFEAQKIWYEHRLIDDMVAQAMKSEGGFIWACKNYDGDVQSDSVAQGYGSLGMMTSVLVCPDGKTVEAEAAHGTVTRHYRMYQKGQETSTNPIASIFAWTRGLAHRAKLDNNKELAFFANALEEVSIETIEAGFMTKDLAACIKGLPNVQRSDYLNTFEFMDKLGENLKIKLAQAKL
#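 IDH1-R132H (0.5 ug/mL dispensed) in pH 7.5 Tris buffer was preincubated 30 min with compound, then given a substrate mix of 0.016 mM NADPH and 2 mM alpha-KG for 80 min at room temperature; remaining NADPH was read by diaphorase/resazurin fluorescence.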
# BRCA1 expr act: BRCA1 expression activation. MCF7-BRCA1-FFLuc reporter, luminescence, 48 h; response scale: scaled: vehicle 0%, 10 µM genistein 100%. Potency, µM (highest dose often 46.1 µM), for the others: top-dose activation, usual class: activators. 380,000 tested, 1.1% active. AID 624202; further: potency means the concentration at half of the fitted maximal effect; nearly all actives have a fitted effect of over 80% in size
#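 Cells: MCF7-BRCA1-FFLuc, 2000/well. Exposure: 48 h, 37 °C, 5% CO2. Read: luminescence, 15 min post-substrate. Controls: genistein 10 microM (maximal activation), DMSO (neutral).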
# * marks the source's active call; other numbers are inactive results; ? = inconclusive; . = no result given; [ ] = dose if it differs, or a comment. Compounds with a hit are over-represented: about 2.2% of the library has one in this group of screens. Unless noted, the call rests on the fitted dose curve; in most records, active means well fitted curve in the direction sought with a large enough effect; inconclusive means small, poorly fitted or top-dose-only effect, or another doubt; inactive means no such curve, though single readings can be large; an effect the other way counts as inactive or inconclusive.
SMILES,IL-2 act,Giardia killer,TrxR1 substrate,TrxR1 inh,mIDH1 inhibitor,BRCA1 expr act
CCOC(=O)c1ccc2c(c1)sc1nc(-c3ccc(OCC)cc3)cn12,.,.,3%,-2%,-17%,.
COc1ccc(OC)c(/C=C/c2nc3ccccc3nc2C)c1,.,.,-1%,5%,.,.
Cn1c(=O)n(CCCc2ccccc2)c(=O)c2c1nc1n2CCN1c1ccc(F)cc1,.,.,4%,17%,-6%,.
CCOC(=O)C1(Cc2ccccc2Cl)CCN(C(=O)CN2CCOC2=O)CC1,-2,25,-3%,12%,8%,13µM*
CCCCCn1c(=O)c2ccccc2n2c(CCl)nnc12,-1,0,-3%[57.1 µM],?,5%,0%
COc1ccc2[nH]c(=O)c(C(=O)O)cc2c1,-1,-16,46%[57.1 µM],30%[57.1 µM],-1%,-12%
O=C(COC(=O)c1ccc([N+](=O)[O-])o1)NC1CCCCC1,1,4,-8%,16µM*,12%,17%
COc1ccccc1CCN1COc2c(cc3c(C)c(C)c(=O)oc3c2C)C1,.,.,587%,89µM*,15%,.
O=C(Nc1ccc(NC(=O)c2cc3ccccc3o2)cc1)c1ccccc1,.,.,7%,16%,16%,.
O=C(NP(=O)(N1CCOCC1)N1CCOCC1)C1=C(N2CCOCC2)/C(=C\c2ccccc2)CC1,0,16,41%,14µM*,2%,44%
CCc1cccc(NC(=O)c2nnn(Cc3ccc(SC)cc3)c2N)c1,.,.,3%,12%,8%,12%
CCCc1nnc(NC(=O)c2nc(S(=O)(=O)Cc3ccc(C)cc3)ncc2Cl)s1,-4,6,5%,50µM*,3%,-16%
COc1ccc(OC(=O)c2cc3ccccc3o2)cc1,-2,1,-6%,5%,2%,6%
C/C=C/C=C\C(=O)Nc1cccc(C2=NOC3(C2)C[C@H](C(N)=O)N(C(=O)/C=C/C)C3)c1 (some centres not stated),1,-8,8%,14µM*,-6%,29%
Fc1ccccc1CN1CCN(c2ncccn2)CC1,-1,-8,4%[57.1 µM],8%[57.1 µM],23%,-3%
C=C(C)C1CC=C(C)C(=NNC(=O)c2ccncc2)C1 (configuration not stated),0,-10,6%[57.1 µM],-3%[2.29 µM],17%,-24%
COc1ccc(OCC(O)Cn2c(NCCO)nc3c2c(=O)n(C)c(=O)n3C)cc1 (configuration not stated),.,.,7%,16%,13%,.
COc1cc(/C=N/NC(=O)c2cc(-c3ccco3)nc3ccccc23)cc(OC)c1O,4,28,0%[57.1 µM],13µM*,0%,-11%
Cc1ccc(OCCSc2nc3ccccc3n2CC(=O)N2CCCCC2)cc1C,.,.,4%,17%,-1%,0%
COc1ccccc1OCC(=O)Nc1ccc2c(c1)OCCO2,0,9,0%[57.1 µM],7%[57.1 µM],10%,?
Cc1nc([N+](=O)[O-])c(Br)n1CC(=O)c1ccc(Br)cc1,-3,-3,4%,11µM*,-6%,-71%
COc1ccc(C2=NN(C(=O)CCC(=O)O)C(c3cccs3)C2)cc1 (configuration not stated),-1,-16,3%[57.1 µM],26%[57.1 µM],0%,4%
CCOc1ccccc1N1C(=O)CC(Nc2ccc(N3CCOCC3)cc2)C1=O (configuration not stated),3,-16,6%[57.1 µM],7.1µM*,14%,2%
Clc1ccc[n+](CCCCC[n+]2cccc(Cl)c2)c1,.,.,-2%,?,.,.
COC(=O)N1C(=O)[C@@](c2ccccc2)(C(C)C)N1C(=O)OC,2,-19,-1%,18µM*,-1%,0%
SMILES,IL-2 act,Giardia killer,TrxR1 substrate,TrxR1 inh,mIDH1 inhibitor,BRCA1 expr act
CC1CCCCN1C(=O)COC(=O)c1ccc(N2CCCC2=O)cc1 (configuration not stated),3,1,1%,8%,10%,34%
Cc1[nH]c2ccccc2c1C(c1ccccc1)c1ccc(Cl)s1 (configuration not stated),.,.,-9%,-3%,0%,.
CN(C(=O)c1ccc2c(Cl)c3c(nc2c1)CCC3)c1ccccc1,-1,9,5%[57.1 µM],15%[57.1 µM],0%,6.3µM*
CCN(CC)C(=O)c1cc2c(=O)c3cc(Cl)ccc3oc2nc1C,0,17,8%,17%[57.1 µM],-4%,?
CC(C)(C)c1csc(NC(=O)c2ccc(Cl)s2)n1,-1,-21,6%[57.1 µM],16%[57.1 µM],4%,-20%
Cc1ccc(-n2nc3c(N4CCCC(C(=O)NCc5ccccc5C)C4)nnc(C)c3c2C)cc1 (configuration not stated),.,.,12%,7%,-2%,.
COc1cccc(NC(=O)Nc2cccs2)c1,0,-29,2%,-9%,11%,13µM*
CC1(C)CCC(=O)N2CC[C@H]3C[C@H](OC(=O)Nc4ccccc4)C[C@@H]1[C@H]32,-1,-12,4%,9%,9%,?
Cc1ccc(C(=O)N(Cc2ccc(N(C)C)cc2)CC2CCCO2)cc1 (configuration not stated),.,.,1%,10%,-3%,.
Cc1nc([N+](=O)[O-])c(N2CCN(Cc3ccccc3)CC2)n1Cc1ccccc1,0,-3,-3%,-1%,-3%,-30%
O=C(c1ccccc1)C(CN1CCCCC1)c1ccccc1 (configuration not stated),-1,3,4%,25µM*,0%,-104%
CC(C)c1ccc2oc(-c3ccc(Cl)c(NC(=O)Cc4ccccc4)c3)nc2c1,.,.,6%,25%,-9%,.
COC(=O)c1c(-c2ccc(C)cc2)csc1NC(=O)C1CC=CCC1C(=O)O (configuration not stated),1,12,-4%,-9%,3%,11µM*
O=C(N/N=C/c1ccc([N+](=O)[O-])o1)c1ccc(O)cc1,0,-26,-3%,20µM*,13%,-3%
Cn1c2ccccc2c2ncn(CCC3=CCCCC3)c(=O)c21,-1,-4,18%,9%,8%,10µM*
Cn1nnnc1SCc1ccc(C(=O)Nc2ccc(Br)cc2)cc1,0,-18,-9%,-3%,-1%,10µM*
Cc1ccc(CSc2nc3ccncc3[nH]2)cc1,-1,-90*,2%[57.1 µM],3%[57.1 µM],1%,?
CCc1ccc(NC(=O)c2ccc(F)c(S(=O)(=O)N(C)C3CCCCC3)c2)cc1,.,.,0%[57.1 µM],14%[57.1 µM],5%,.
O=C(Nc1nc(-c2ccc3c(c2)OCCO3)cs1)c1ccc(Br)o1,1,.,.,.,-1%,5%
CCOc1cnn(-c2cc(Oc3ccc(C)cc3)ncn2)c(=O)c1Cl,0,-10,7%,15%,13%,7%
